Targets with a hit are over-represented here; the source holds about 7,900 in all. About 0.6% of all pairs of compound and target were hits.
Assays:
Assay in all cases: log2 fold change, soluble protein after heating vs DMSO (PISA); higher = thermal stabilisation; K562 cells, 10 uM, 30 min; active = over 0.2 and 3.5 SD of the protein, either way, in both replicates (recomputed)
[1] = compound: C1=CC=C(C=C1)[C@H](COC2=CC3=C(C=C2)NC(=O)N3)NC(=O)C4=CC=CN(C4=O)CC5=CC(=C(C=C5)F)F
In short: (§1)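 Values are thermal stability changes relative to control samples and are taken from duplicates. They are stated as log2 fold changes. Before quantification by TMTpro 16plex LC-MS/MS with equalised channel sums, K562 cells at 2×10^6 cells/mL were treated with 10 μM compound for 30 min, heated in aliquots for 3 min across 48°C-58°C, pooled, extracted in PBS with 0.5% NP-40 at 4°C, and centrifuged at 21,000xg for 90 min to give the soluble supernatant.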

[2] = compound: CC1=C(SC2=C1C(=N[C@H](C3=NN=C(N32)C)CC(=O)N)C4=CC=C(C=C4)Cl)C
In short: as §1

[3] = compound: CC1=C2C(=CC=C1)N=C(N(C2=O)C3=CC=CC=C3C)CN4C=NC5=C(N=CN=C54)N
In short: as §1

[4] = compound: Cc1sc2c(c1C)C(c1ccc(Cl)cc1)=N[C@@H](CC(=O)OC(C)(C)C)c1nnc(C)n1-2
In short: as §1

[5] = compound: c1ccc([C@@H]2C[C@H]2NC2CCNCC2)cc1
In short: as §1

Measured: log2 fold change

SREK1 isoform 2 (UniProt Q8WXA9)
UniProt Q8WXA9, sequence (Q8WXA9 whole entry, looked up): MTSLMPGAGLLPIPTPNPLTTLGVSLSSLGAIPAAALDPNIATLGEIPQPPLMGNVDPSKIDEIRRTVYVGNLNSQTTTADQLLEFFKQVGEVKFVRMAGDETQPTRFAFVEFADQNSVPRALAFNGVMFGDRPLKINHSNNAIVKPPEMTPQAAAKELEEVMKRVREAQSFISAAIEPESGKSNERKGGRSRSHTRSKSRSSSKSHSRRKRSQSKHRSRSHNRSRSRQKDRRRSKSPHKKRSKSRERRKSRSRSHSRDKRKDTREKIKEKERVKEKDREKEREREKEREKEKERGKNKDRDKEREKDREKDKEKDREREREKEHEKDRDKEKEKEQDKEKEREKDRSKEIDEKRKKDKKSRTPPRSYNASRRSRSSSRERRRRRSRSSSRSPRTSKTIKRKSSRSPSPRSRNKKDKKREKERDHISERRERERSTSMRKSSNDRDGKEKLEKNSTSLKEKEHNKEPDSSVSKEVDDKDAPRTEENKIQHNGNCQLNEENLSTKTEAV
inactive: [1] 0.05 | [2] -0.06 | [3] -0.039 | [4] -0.037 | [5] 0.026

SMARCA5 (UniProt O60264)
UniProt O60264, sequence (O60264 whole entry, looked up): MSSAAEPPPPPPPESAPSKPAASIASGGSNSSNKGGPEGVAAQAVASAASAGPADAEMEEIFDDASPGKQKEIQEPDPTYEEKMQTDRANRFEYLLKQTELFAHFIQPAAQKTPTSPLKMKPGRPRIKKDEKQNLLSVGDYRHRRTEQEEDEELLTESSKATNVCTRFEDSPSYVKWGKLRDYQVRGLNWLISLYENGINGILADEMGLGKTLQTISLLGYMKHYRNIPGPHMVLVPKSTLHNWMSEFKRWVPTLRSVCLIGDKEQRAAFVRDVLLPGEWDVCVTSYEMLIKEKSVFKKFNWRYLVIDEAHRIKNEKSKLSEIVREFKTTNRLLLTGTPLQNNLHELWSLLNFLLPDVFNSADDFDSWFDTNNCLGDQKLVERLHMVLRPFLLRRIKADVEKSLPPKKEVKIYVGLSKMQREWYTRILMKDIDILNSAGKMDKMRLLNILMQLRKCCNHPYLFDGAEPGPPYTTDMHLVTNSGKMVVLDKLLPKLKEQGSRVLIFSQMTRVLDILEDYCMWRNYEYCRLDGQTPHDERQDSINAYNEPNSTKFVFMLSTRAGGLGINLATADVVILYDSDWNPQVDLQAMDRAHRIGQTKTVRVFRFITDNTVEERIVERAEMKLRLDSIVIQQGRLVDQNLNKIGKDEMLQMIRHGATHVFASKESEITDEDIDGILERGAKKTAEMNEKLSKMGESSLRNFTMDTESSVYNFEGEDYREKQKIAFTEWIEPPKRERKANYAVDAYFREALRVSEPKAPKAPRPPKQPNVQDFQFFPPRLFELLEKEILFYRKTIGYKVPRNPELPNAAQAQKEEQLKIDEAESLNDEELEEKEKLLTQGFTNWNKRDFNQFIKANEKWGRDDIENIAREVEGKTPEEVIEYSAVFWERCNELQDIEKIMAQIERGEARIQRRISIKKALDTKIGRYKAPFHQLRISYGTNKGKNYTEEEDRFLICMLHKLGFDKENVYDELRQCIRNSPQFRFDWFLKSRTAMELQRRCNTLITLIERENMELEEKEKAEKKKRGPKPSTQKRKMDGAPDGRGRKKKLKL
inactive: [1] -0.168 | [2] 0.063 | [3] 0.105 | [4] -0.026 | [5] -0.006

SSR3 isoform 2 (UniProt Q9UNL2)
UniProt Q9UNL2, sequence (Q9UNL2 whole entry, looked up): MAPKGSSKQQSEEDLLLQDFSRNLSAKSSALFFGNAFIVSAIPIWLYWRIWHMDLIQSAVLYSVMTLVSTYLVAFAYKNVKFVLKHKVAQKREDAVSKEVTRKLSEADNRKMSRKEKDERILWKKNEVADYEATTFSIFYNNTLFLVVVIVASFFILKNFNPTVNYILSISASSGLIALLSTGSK
inactive: [1] 0.016 | [2] -0.087 | [3] -0.107 | [4] -0.078 | [5] -0.168

STRN (UniProt O43815)
UniProt O43815, sequence (O43815 whole entry, looked up): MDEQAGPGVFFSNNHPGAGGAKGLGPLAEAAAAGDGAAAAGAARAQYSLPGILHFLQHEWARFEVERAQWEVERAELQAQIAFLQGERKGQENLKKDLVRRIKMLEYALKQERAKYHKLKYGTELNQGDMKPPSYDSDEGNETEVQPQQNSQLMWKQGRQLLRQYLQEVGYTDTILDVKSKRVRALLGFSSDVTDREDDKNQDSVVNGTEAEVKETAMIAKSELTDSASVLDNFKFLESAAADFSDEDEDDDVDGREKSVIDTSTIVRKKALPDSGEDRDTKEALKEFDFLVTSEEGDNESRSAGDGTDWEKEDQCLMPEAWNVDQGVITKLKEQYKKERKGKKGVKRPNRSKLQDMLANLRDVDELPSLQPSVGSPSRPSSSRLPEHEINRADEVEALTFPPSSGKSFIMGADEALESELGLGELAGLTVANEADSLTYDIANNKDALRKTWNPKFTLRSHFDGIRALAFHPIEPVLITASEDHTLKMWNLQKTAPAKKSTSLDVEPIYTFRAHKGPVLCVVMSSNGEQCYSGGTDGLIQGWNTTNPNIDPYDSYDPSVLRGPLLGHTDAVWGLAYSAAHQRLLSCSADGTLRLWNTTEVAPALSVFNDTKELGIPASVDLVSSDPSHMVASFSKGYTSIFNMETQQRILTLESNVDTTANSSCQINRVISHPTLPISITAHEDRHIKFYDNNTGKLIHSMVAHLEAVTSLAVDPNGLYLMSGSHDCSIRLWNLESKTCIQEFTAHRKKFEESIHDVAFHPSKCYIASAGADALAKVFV
inactive: [1] -0.025 | [2] 0.011 | [3] -0.003 | [4] -0.108 | [5] -0.017

TBK1 (UniProt Q9UHD2)
UniProt Q9UHD2, sequence (Q9UHD2 whole entry, looked up): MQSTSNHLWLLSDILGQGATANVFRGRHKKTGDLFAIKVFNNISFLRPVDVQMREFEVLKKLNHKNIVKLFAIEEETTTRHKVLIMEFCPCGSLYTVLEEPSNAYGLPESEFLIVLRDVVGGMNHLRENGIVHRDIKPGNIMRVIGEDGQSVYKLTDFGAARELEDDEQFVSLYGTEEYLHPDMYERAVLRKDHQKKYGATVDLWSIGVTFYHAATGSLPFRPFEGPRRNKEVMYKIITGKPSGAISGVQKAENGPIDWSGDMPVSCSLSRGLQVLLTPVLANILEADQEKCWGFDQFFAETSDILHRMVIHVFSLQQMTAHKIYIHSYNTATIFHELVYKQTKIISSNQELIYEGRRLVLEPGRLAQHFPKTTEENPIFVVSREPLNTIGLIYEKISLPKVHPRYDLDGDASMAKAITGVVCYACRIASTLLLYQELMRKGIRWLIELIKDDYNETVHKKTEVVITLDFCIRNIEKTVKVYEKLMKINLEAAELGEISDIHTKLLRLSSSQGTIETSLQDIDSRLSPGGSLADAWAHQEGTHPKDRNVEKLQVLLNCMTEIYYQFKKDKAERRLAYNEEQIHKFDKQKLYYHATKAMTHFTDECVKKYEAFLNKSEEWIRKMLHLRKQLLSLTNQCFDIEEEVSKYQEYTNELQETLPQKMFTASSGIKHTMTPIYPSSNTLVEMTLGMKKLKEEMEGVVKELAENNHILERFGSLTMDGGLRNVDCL
inactive: [1] -0.014 | [2] 0.007 | [3] 0.041 | [4] 0.011 | [5] -0.049

TAOK3 (UniProt Q9H2K8)
inactive: [1] 0 | [2] 0.057 | [3] 0.002 | [4] -0.003 | [5] -0.024

TATDN2 (UniProt Q93075)
inactive: [1] -0.044 | [2] -0.067 | [3] -0.037 | [4] 0.069 | [5] 0.071

SNX15 (UniProt Q9NRS6)
UniProt Q9NRS6, sequence (Q9NRS6 whole entry, looked up): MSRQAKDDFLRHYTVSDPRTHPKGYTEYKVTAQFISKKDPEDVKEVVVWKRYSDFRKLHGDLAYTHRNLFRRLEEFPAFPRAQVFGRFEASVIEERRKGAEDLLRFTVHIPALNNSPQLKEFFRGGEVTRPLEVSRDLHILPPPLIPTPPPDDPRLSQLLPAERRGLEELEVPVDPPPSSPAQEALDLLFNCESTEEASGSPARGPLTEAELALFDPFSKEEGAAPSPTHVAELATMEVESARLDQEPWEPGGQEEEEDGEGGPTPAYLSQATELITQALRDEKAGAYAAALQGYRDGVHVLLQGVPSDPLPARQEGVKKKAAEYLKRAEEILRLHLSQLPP
inactive: [1] 0.065 | [2] -0.032 | [3] 0.141 | [4] 0.279 | [5] -0.081

STXBP5 (UniProt Q5T5C0)
UniProt Q5T5C0, sequence (Q5T5C0 whole entry, looked up): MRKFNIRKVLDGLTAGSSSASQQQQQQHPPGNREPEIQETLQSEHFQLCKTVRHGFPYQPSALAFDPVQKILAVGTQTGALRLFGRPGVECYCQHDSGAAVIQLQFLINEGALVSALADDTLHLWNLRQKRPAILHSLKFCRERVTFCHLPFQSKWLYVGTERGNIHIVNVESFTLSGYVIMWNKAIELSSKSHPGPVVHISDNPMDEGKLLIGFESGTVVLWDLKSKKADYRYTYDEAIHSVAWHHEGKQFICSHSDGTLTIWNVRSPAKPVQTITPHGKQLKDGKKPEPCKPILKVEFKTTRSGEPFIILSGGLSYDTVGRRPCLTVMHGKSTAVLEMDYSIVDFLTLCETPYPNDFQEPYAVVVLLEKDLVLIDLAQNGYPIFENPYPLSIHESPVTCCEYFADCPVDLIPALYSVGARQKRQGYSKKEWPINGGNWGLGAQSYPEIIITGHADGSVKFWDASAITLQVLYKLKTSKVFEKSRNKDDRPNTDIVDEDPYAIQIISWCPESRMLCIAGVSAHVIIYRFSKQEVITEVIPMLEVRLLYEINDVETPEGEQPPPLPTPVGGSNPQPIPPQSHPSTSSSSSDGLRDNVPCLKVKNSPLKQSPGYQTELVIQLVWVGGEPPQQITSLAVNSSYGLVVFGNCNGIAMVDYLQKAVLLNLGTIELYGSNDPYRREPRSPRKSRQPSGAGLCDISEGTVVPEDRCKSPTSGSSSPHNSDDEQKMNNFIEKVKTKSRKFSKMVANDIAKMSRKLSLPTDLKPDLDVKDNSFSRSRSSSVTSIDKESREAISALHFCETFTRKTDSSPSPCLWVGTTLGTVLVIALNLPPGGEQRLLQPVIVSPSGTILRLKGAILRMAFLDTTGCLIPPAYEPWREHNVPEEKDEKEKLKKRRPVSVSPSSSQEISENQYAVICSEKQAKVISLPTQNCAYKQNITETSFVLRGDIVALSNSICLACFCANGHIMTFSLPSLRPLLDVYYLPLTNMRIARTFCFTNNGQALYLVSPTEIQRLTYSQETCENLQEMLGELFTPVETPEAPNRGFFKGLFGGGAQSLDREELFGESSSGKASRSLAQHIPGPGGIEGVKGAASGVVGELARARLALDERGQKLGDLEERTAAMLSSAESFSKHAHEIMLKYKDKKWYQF
inactive: [1] -0.011 | [2] 0.017 | [3] 0.15 | [4] -0.04 | [5] -0.027
